ST2 IL33 inh: IL1RL1 inhibition. Q01638. AlphaLISA ST2-Fc/biotin-IL-33 interaction, 1 h. inhibition, % for hits at 17 µM. actives 2.3% (n = 78,000). AID 1259354; in the data active = inhibition above about 30%
Target sequence (Q01638 whole entry, looked up): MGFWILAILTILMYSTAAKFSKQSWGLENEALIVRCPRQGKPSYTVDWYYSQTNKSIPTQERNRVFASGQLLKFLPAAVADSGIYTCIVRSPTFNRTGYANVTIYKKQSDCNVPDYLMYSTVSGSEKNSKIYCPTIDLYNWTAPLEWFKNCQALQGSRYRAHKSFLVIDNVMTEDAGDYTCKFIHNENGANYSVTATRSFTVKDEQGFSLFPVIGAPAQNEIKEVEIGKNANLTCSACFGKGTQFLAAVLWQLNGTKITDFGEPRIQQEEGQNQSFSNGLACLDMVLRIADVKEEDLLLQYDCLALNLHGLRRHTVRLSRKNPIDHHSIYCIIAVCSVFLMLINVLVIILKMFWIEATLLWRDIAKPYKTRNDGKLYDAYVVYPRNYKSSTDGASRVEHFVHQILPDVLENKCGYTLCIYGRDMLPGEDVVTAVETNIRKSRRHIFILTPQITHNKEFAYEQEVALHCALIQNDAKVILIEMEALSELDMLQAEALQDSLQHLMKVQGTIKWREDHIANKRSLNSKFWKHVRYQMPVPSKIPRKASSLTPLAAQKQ
An asterisk follows results filed as active; i = inactive; ! = not active in a repeat. The entries come from a sample that favours hits as a whole.

SMILES | ST2 IL33 inh
O=C(NCC1=CCCCC1)c1ccccc1N1CCS(=O)(=O)CC1 | i
O=c1c2c3c(sc2nc2c4ccccc4c(Cl)nn12)CCCC3 | i
COc1ccc2cc3cc(C(=O)Nc4ccc(F)cc4)sc3nc2c1 | 35.0%*
O=C1NC(=Nc2ccccc2Cl)S/C1=C/c1ccc([N+](=O)[O-])cc1 | 31.0%*
CCN(CC)c1ccc(CN2CCN(C)CC2)cc1 | 56.0%*
O=C(c1ccccc1)C(c1ccccc1)N1CCN(Cc2ccc3c(c2)OCO3)CC1 (stereo not given) | i
COC(=O)c1ccc(N2C(=O)CSC2c2cccc(Cl)c2Cl)cc1 (stereo not given) | i
O=C(NCC(F)(F)F)c1cc(COc2ccc(F)c(F)c2)on1 | i
CCN(CC)CCNC(=O)C1(O)c2cc(Br)ccc2NC(=O)N1c1ccccc1 (stereo not given) | 31.0%*!
Cc1cccn2c(=O)c3cc(C(=O)Nc4ccccc4C#N)sc3nc12 | i
COc1ccc(CNS(=O)(=O)c2cc(Cl)ccc2Cl)cc1 | i
CCCN(CCC)S(=O)(=O)c1cccc2nonc12 | i
CSc1ccccc1C(=O)Nc1ccc(S(=O)(=O)N2CCOCC2)cc1 | i
COc1ccc2oc(=Nc3ccc(C#N)cc3)c(C(=O)Nc3ccccc3)cc2c1 | i
Cc1ccccc1C1NC(=O)NC2=C1C(=O)CC(C)(C)C2 (stereo not given) | i
NS(=O)(=O)c1cc2c(cc1Cl)NC([C@@H]1C[C@H]3C=C[C@@H]1C3)NS2(=O)=O (stereo not given in full) | i
Cc1[nH]c2ccccc2c1C=C1C(=O)OC2(CCCCC2)OC1=O | 48.0%*
CCN(CCc1ccccc1)CCN(C)C | i
O=C(Nc1ccccc1)N[C@H]1C[C@H]2C(=O)NC[C@@H](CCC(=O)N3CCN(c4ccccn4)CC3)N2C1 | i
Cc1ccc(NC2CCCN(C(=O)c3cc(=O)c4ccccc4o3)C2)cc1C (stereo not given) | i
[O-][n+]1cccc2c(Br)cc(Br)c(O)c21 | 30.0%*
CC(=O)c1ccc(C(=O)Nc2ccc(N3CCOCC3)cc2)cc1 | i
COc1ccc(NC(=O)Cc2ccccc2[N+](=O)[O-])cc1OC | i
Cc1ccccc1-n1cc(-c2ccnc(NC3CCNCC3)n2)cn1 | i
CCCCc1cc(C[C@H]2CNCC[C@H]2CC(=O)N2CCc3cc(OC)c(OC)cc3C2)no1 | i
SMILES | ST2 IL33 inh
Cn1ccnc1CN(CCO)Cc1ccc(-c2ccc(Cl)cc2F)o1 | i
O=C1C(NC2CCCCC2)=C(N2CCOCC2)C(=O)c2ccccc21 | 73.0%*
O=C(Nc1ccc(Cl)cc1)C1CCN(S(=O)(=O)c2cccc3cccnc23)CC1 | i
CCCOc1ccc(C(O)=C2C(=O)C(=O)N(c3nccs3)C2c2cccs2)cc1 (stereo not given) | i
COc1ccc(/C=C2/C=C(c3ccc(C)cc3)OC2=O)cc1OC | 32.0%*
COc1cc(CN2CCC[C@H]2c2nc(-c3cncnc3N)no2)cc(OC)c1OC | i
COc1ccc2nc3oc(C(=O)Nc4cc(Cl)ccc4OC)cc3cc2c1 | i
c1ccc(CN2CCCC(CNc3nc4nonc4nc3N3CCOCC3)C2)cc1 (stereo not given) | i
COc1ccc(Cc2nc3cc(C)c(C)cc3n(C)c2=O)cc1Br | i
O=C(Nc1ccc(F)cc1)c1cc2cc3ccc(Cl)cc3nc2o1 | 37.0%*!
COc1ccc(Cn2c(Oc3ccccc3C)nc3c2c(=O)n(C)c(=O)n3C)cc1 | i
COc1ccc(CN2CCCCCC2)cc1 | i
N#Cc1sc2nc(N3CCOCC3)c3c(c2c1N)CCCC3 | i
O=[N+]([O-])C=C(c1ccccc1)c1ccccc1 | 39.0%*
Oc1oc(-c2ccc(Cl)cc2)nc1C=Nc1ccccc1Cl | i
CN(C)CCNc1cc(-c2ccc(Cl)cc2F)c2cc[nH]c2n1 | 30.0%*
CC(C)Cc1ccc(S(=O)(=O)N2CCN(c3ccccc3F)CC2)cc1 | i
CCSCCNc1nc(-c2cccnc2)nc2c1cnn2C | i
CC1=C(C(=O)OC2CCCCC2)C(c2ccc(Br)cc2)n2ncnc2N1 (stereo not given) | i
O=C(c1cnn2c1CCCC2)N1CCCC1c1ccccn1 (stereo not given) | i
Cc1ccc2nc(C3CCN(C(=O)c4cn(CC5CCCO5)nn4)CC3)[nH]c2c1 (stereo not given) | i
COc1cccc(-c2nnc(NC(=O)c3ccc(S(=O)(=O)N4CCCCC4)cc3)o2)c1 | i
COc1ccc2nc3oc(C(=O)NCCC(C)C)cc3cc2c1 | i
CNC(=O)c1ccc(Cn2c(=O)c3cc(OC)c(OC)cc3n(CC(=O)N3CCC(C)CC3)c2=O)cc1 | i
CCc1nc2ccccc2c(N)c1C (tested in a mixture with another compound) | i
SMILES | ST2 IL33 inh
Cc1ccc2[nH]c3c(c2c1)CN(Cc1ccccc1)CC3 | i
Cc1cc(C)c(-c2csc(NC(=O)c3ccc(S(=O)(=O)N4CCOCC4)cc3)n2)c(C)c1 | i
O=c1[nH]c2sc3c(c2c(=O)n1Cc1ccccc1)CCCC3 | i
O=C(CN1CCCC1)N1CCCc2c1c(=O)oc1ccc(O)cc21 | i
COc1ccc(C2C3=C(Nc4c2c(=O)n(C)c(=O)n4C)c2ccccc2C3=O)cc1 (stereo not given) | i
Cc1cccc2ccc(C3C(=O)c4ccccc4C3=O)nc12 | i
Nc1nonc1-c1noc(COc2cccc(Cl)c2Cl)n1 | i
O=C(c1cc(=O)c2ccccc2[nH]1)N1CCOC(CCc2ccccc2)C1 (stereo not given) | i
CCN=Cc1c(C)[nH]n(-c2ccc(Cl)cc2)c1=O | i
C=CCc1cc(OC)c(O)c(-c2cc(CC=C)cc(OC)c2O)c1 | 41.0%*
Cc1cc(N2CCN(C)CC2)nc2ccc(NC(=O)/C=C/c3ccccc3Cl)cc12 | i
Cc1nc(-c2ccc(O)cc2)cs1 | i
Cc1cccc(Cn2cnc3c(cnn3-c3ccccc3)c2=O)c1 | i
Cc1cc(NCCN2CCOCC2)n2c(nc3ccccc32)c1C#N | i
NNC(=O)C1CC1c1ccccc1 (stereo not given) | i
O=C1N=c2ccc(Br)cc2=C1c1sc(=O)[nH]c1O | i
COc1cccc(C(=O)ON=C2C=CC(=O)C=C2)c1 | i
CC(=O)N1c2c(cc(Br)cc2S(=O)(=O)Nc2ccc(C)cc2)CC1C (stereo not given) | i
COc1ccc(N2CCN(C(=O)c3cc4cc5ccc(OC)cc5nc4s3)CC2)cc1 | i
CC1(C2CCC(=O)O2)CC(=O)c2c(O)cc(CO)cc2O1 (stereo not given) | 30.0%*
CSc1nc2c(c(=O)[nH]1)C(c1ccc(N(C)C)cc1)C1=C(CC(C)(C)CC1=O)N2 (stereo not given) | i
Clc1nc(N2CCCCC2)nc(N2CCOCC2)n1 | i
Cc1nc(CC(=O)NC(c2nnc3n2CCNCC3)C(C)C)c(C)s1 (stereo not given) | i
COc1ccc(NC(=O)c2cnc3ccccc3n2)cc1 | i
N#Cc1c(-c2ccccc2)c(C#N)c2nc3ccccc3n2c1N | 32.0%*
SMILES | ST2 IL33 inh
CCOc1ccc(/C=C2\N=C(c3ccc([N+](=O)[O-])cc3)OC2=O)cc1 | i
O=C(C(F)F)N(Cc1ccccc1)Cc1ccccc1 | i
CCCN1CCC(NC2c3ccccc3-c3ccccc32)CC1 | i
O=C(Cc1cccc2ccccc12)Nc1ccc2nc(SCC(=O)N3CCOCC3)sc2c1 | i
COc1cccc(NC(=O)N[C@H]2[C@H](O)[C@@H](N3CCCC3)[C@@H]3OC[C@H]2O3)c1 | 47.0%*
Cc1ccc(CNC(=O)c2ccc3nc4ccc(Cl)cc4c(=O)n3c2)o1 | i
COc1ccc(-c2ncnn2-c2sc3c(c2C#N)CCCC3)cc1 | 44.0%*
